# Results as given in the supplement of paper PMC8728848.
# The sample as a whole holds a higher share of the strongest signals than the screen did.
# B1: SrpA (Streptococcus sanguis) (protein)
# chain: SSKSESTVNSQSASSETNRSSTNNGSTSSSSETARVRKRRATDTTPPTITVPSDIIAYRGEEFEFYFEITDDSGQVKNIELSTFGKPLGLNWLEYSEDNFNVPGNATSDNPLRVRVHGTVPLNEPIPADKNRAQFTRTIRAWDAAGNVSSNITFVIKYRAQTDKYNPADPTITYVDRLSSLSPSEKNAVEAAVRAANPQIPAAARITVSANGTVTITYPDSSTDTITANRVVKDLASSRSALT
# B2: FaeGac (Escherichia coli) (protein)
# chain: WMTGDFNGSVDIGGSITADDYRQKWEWKVGTGLNGFGNVLNDLTNGGTKLTITVTGNKPILLGRTKEAFATPVTGGVDGIPHIAFTDYEGASVVLRNPDGETNKKGLAYFVLPMKNAEGTKVGSVKVNASYAGVLGRGGVTSADGELLSLFADGLSSIFYGGLPRGSELSAGSAAAERTKLFGSLSRNDILGQIQRVNANITSLVDVAGSYRENMEYTDGTVVSAAYALGIANGQTIEATFNQAVTTSTQWSAPLNVAITYY
# Tests used:
# Test in all cases: glycan array binding signal (z-score within array); higher = stronger binding
# Details in all cases: glycan notation: IUPAC condensed, linker removed
# [1] = molecular target: Fuc(a1-2)Gal(b1-4)GlcNAc(b1-3)Gal(b1-4)GlcNAc
# Summary of the method: (§1)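 Glycan array binding is given as a within-array Z-score, which can be read as non-binding when negative. The arrays, 3228 of them, came from the Consortium for Functional Glycomics database and were retained only where the protein sequence was available. Z-scores were averaged across arrays of the same protein sequence at different concentrations or buffers and across linkers.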
# [2] = molecular target: Fuc(a1-2)Gal(b1-4)GlcNAc(b1-3)Gal(b1-4)GlcNAc(b1-3)Gal(b1-4)GlcNAc
# Summary of the method: as §1
# Fuc(a1-2)[Gal(a1-3)]Gal = molecular target: Fuc(a1-2)[Gal(a1-3)]Gal
# Summary of the method: as §1
# [3] = molecular target: Fuc(a1-3)[Gal(b1-4)]GlcNAc(b1-3)Gal(b1-3)[Fuc(a1-4)]GlcNAc
# Summary of the method: as §1
# [4] = molecular target: Fuc(a1-3)[GalNAc(b1-4)]GlcNAc
# Summary of the method: as §1
# Gal(a1-3)Gal(b1-4)Glc = molecular target: Gal(a1-3)Gal(b1-4)Glc
# Summary of the method: as §1
# Gal(a1-3)GalNAc = molecular target: Gal(a1-3)GalNAc
# Summary of the method: as §1
# [5] = molecular target: Gal(b1-3)GalNAc(b1-4)[Neu5Ac(a2-3)]Gal(b1-4)Glc
# Summary of the method: as §1
# [6] = molecular target: Gal(b1-4)GlcNAc(b1-6)GalNAc
# Summary of the method: as §1
# Gal3S(b1-3)GlcNAc = molecular target: Gal3S(b1-3)GlcNAc
# Summary of the method: as §1
# [7] = molecular target: GalNAc(b1-3)Gal(a1-4)Gal(b1-4)GlcNAc
# Summary of the method: as §1
# [8] = molecular target: GlcNAc(b1-3)Gal(b1-3)GalNAc
# Summary of the method: as §1
# [9] = molecular target: GlcNAc(b1-3)Gal(b1-4)GlcNAc
# Summary of the method: as §1
# [10] = molecular target: GlcNAc(b1-3)[GlcNAc(b1-4)][GlcNAc(b1-6)]GlcNAc
# Summary of the method: as §1
# Kdn(a2-3)Gal(b1-3)GlcNAc = molecular target: Kdn(a2-3)Gal(b1-3)GlcNAc
# Summary of the method: as §1
# [11] = molecular target: Man(a1-2)Man(a1-3)[Man(a1-2)Man(a1-6)]Man
# Summary of the method: as §1
# [12] = molecular target: Man(a1-2)Man(a1-3)[Man(a1-2)Man(a1-6)]Man(a1-6)[Man(a1-2)Man(a1-2)Man(a1-3)]Man(b1-4)GlcNAc(b1-4)GlcNAc
# Summary of the method: as §1
# [13] = molecular target: Man(a1-3)[Man(a1-6)]Man(a1-6)[Man(a1-3)]Man(b1-4)GlcNAc(b1-4)GlcNAc
# Summary of the method: as §1
# [14] = molecular target: Man(a1-3)[Man(a1-6)]Man(b1-4)GlcNAc(b1-4)GlcNAc
# Summary of the method: as §1
# [15] = molecular target: Neu5Ac(a2-3)Gal(b1-3)GalNAc(b1-4)[Neu5Ac(a2-3)]Gal(b1-4)Glc
# Summary of the method: as §1
# [16] = molecular target: Neu5Ac(a2-3)[Neu5Ac(a2-6)]GalNAc
# Summary of the method: as §1
# Neu5Ac(a2-6)GalNAc = molecular target: Neu5Ac(a2-6)GalNAc
# Summary of the method: as §1
# [17] = molecular target: Neu5Ac(a2-8)Neu5Ac(a2-8)Neu5Ac
# Summary of the method: as §1
# [18] = molecular target: Neu5Ac(a2-8)Neu5Ac(a2-8)Neu5Ac(a2-3)[GalNAc(b1-4)]Gal(b1-4)Glc
# Summary of the method: as §1
# [19] = molecular target: Neu5Ac(a2-8)Neu5Ac(a2-8)Neu5Ac(a2-8)Neu5Ac(a2-3)[GalNAc(b1-4)]Gal(b1-4)Glc
# Summary of the method: as §1
# [20] = molecular target: Neu5Gc(a2-3)Gal(b1-4)GlcNAc
# Summary of the method: as §1
# [21] = molecular target: Fuc(a1-2)Gal(b1-4)[Fuc(a1-3)]GlcNAc(b1-3)Gal(b1-4)[Fuc(a1-3)]GlcNAc(b1-3)Gal(b1-4)[Fuc(a1-3)]GlcNAc
# Summary of the method: as §1
# [22] = molecular target: Fuc(a1-2)[GalNAc(a1-3)]Gal(b1-4)GlcNAc
# Summary of the method: as §1
# Fuc(a1-3)GlcNAc = molecular target: Fuc(a1-3)GlcNAc
# Summary of the method: as §1
# Gal(a1-4)Gal(b1-4)Glc = molecular target: Gal(a1-4)Gal(b1-4)Glc
# Summary of the method: as §1
# Gal(b1-2)Gal = molecular target: Gal(b1-2)Gal
# Summary of the method: as §1
# Gal(b1-4)GlcNAc = molecular target: Gal(b1-4)GlcNAc
# Summary of the method: as §1
# [23] = molecular target: Gal(b1-4)GlcNAc(b1-3)Gal(b1-4)[Fuc(a1-3)]GlcNAc(b1-3)Gal(b1-4)[Fuc(a1-3)]GlcNAc
# Summary of the method: as §1
# Gal3S(b1-4)GlcNAc = molecular target: Gal3S(b1-4)GlcNAc
# Summary of the method: as §1
# Gal3S6S(b1-4)GlcNAc6S = molecular target: Gal3S6S(b1-4)GlcNAc6S
# Summary of the method: as §1
# Gal4S6S(b1-4)GlcNAc = molecular target: Gal4S6S(b1-4)GlcNAc
# Summary of the method: as §1
# Gal6S(b1-4)Glc6S = molecular target: Gal6S(b1-4)Glc6S
# Summary of the method: as §1
# Glc(a1-4)Glc = molecular target: Glc(a1-4)Glc
# Summary of the method: as §1
# Glc(a1-6)Glc(a1-6)Glc = molecular target: Glc(a1-6)Glc(a1-6)Glc
# Summary of the method: as §1
# Glc(b1-4)Glc = molecular target: Glc(b1-4)Glc
# Summary of the method: as §1
# [24] = molecular target: Man(a1-2)Man(a1-2)Man(a1-6)[Man(a1-3)]Man
# Summary of the method: as §1
# [25] = molecular target: Neu5Ac(a2-3)[GalNAc(b1-4)]Gal(b1-4)Glc
# Summary of the method: as §1
# Neu5Gc(a2-3)Gal(b1-4)Glc = molecular target: Neu5Gc(a2-3)Gal(b1-4)Glc
# Summary of the method: as §1
binder,measurement,setting,value
B1,glycan array binding signal (z-score),[1],-0.109
same,glycan array binding signal (z-score),[2],2.25
same,glycan array binding signal (z-score),Fuc(a1-2)[Gal(a1-3)]Gal,0.762
same,glycan array binding signal (z-score),[3],-0.157
same,glycan array binding signal (z-score),[4],-0.159
same,glycan array binding signal (z-score),Gal(a1-3)Gal(b1-4)Glc,0.291
same,glycan array binding signal (z-score),Gal(a1-3)GalNAc,-0.317
same,glycan array binding signal (z-score),[5],-0.532
same,glycan array binding signal (z-score),[6],-0.04
same,glycan array binding signal (z-score),Gal3S(b1-3)GlcNAc,0.646
same,glycan array binding signal (z-score),[7],-0.265
same,glycan array binding signal (z-score),[8],1.6
same,glycan array binding signal (z-score),[9],-0.543
same,glycan array binding signal (z-score),[10],-0.657
same,glycan array binding signal (z-score),Kdn(a2-3)Gal(b1-3)GlcNAc,0.272
same,glycan array binding signal (z-score),[11],-0.848
same,glycan array binding signal (z-score),[12],-0.332
same,glycan array binding signal (z-score),[13],1.57
same,glycan array binding signal (z-score),[14],-0.474
same,glycan array binding signal (z-score),[15],-0.383
same,glycan array binding signal (z-score),[16],-0.566
same,glycan array binding signal (z-score),Neu5Ac(a2-6)GalNAc,5.01
same,glycan array binding signal (z-score),[17],-0.629
same,glycan array binding signal (z-score),[18],-0.901
same,glycan array binding signal (z-score),[19],2.24
same,glycan array binding signal (z-score),[20],-0.45
B2,glycan array binding signal (z-score),[1],-0.23
same,glycan array binding signal (z-score),[2],-0.359
same,glycan array binding signal (z-score),[21],-0.161
same,glycan array binding signal (z-score),[22],-0.577
same,glycan array binding signal (z-score),Fuc(a1-3)GlcNAc,0.65
same,glycan array binding signal (z-score),Gal(a1-4)Gal(b1-4)Glc,-0.179
same,glycan array binding signal (z-score),Gal(b1-2)Gal,0.274
same,glycan array binding signal (z-score),[5],-0.107
same,glycan array binding signal (z-score),Gal(b1-4)GlcNAc,-0.506
same,glycan array binding signal (z-score),[23],0.771
same,glycan array binding signal (z-score),Gal3S(b1-4)GlcNAc,0.384
same,glycan array binding signal (z-score),Gal3S6S(b1-4)GlcNAc6S,-0.43
same,glycan array binding signal (z-score),Gal4S6S(b1-4)GlcNAc,-0.495
same,glycan array binding signal (z-score),Gal6S(b1-4)Glc6S,0.68
same,glycan array binding signal (z-score),Glc(a1-4)Glc,10.9
same,glycan array binding signal (z-score),Glc(a1-6)Glc(a1-6)Glc,6.96
same,glycan array binding signal (z-score),Glc(b1-4)Glc,2.95
same,glycan array binding signal (z-score),[24],2.13
same,glycan array binding signal (z-score),[25],0.008
same,glycan array binding signal (z-score),Neu5Gc(a2-3)Gal(b1-4)Glc,-0.764
